PubChem BioAssay
Further: test concentration not given here.

Experiment: A549 cell viability effects, profiling panel, calcein-AM fluorescence, 48 h, basal (AID 1162)
Settings: higher = more signal
Work on COc1ccc([Si](C)(C)[C@@H]2[C@@H](CCO)O[C@]3(C(=O)N(Cc4ccccc4)c4ccc(N5CCCCC5=O)cc43)[C@H]2C)cc1 yielded a z-score of -0.887.
Work on C#CCNS(=O)(=O)N(C)C yielded a z-score of -0.277.
In the case of COCCCNC(=O)[C@]1(CCS(=O)(=O)c2ccccc2)N=C(c2ccc(OCCCO)cc2)O[C@@H]1c1ccccc1, the z-score is reported as 1.73.
Molecule CC(=O)NCCCC[C@@H]1NC(=O)[C@@H]2C[C@H](C(=O)NCCCC[N+](C)(C)C)[C@H](c3cccc(OCCO)c3)N2C1=O has a z-score of -1.05.
CCCC[C@@H](O)C1=C(COc2ccccc2)Cn2c(=O)n(-c3ccccc3)c(=O)n2[C@H]1CO showed a z-score of 0.753.
C=CCOC(=O)[C@H]1[C@@H]2C(=O)O[C@@H](c3ccccc3)[C@@H](c3ccccc3)N2[C@@H](c2ccc(OCCOC(=O)[C@H]3C[C@H]4C(=O)N[C@@H](CCCCN(C)C)C(=O)N4[C@H]3c3ccc(O)cc3)cc2)[C@]12C(=O)Nc1ccccc12 gave a z-score of -0.514.
C=CCNC(=O)[C@H]1[C@@H]2C(=O)O[C@@H](c3ccccc3)[C@@H](c3ccccc3)N2[C@@H](c2ccc(OCCO)cc2)[C@]12C(=O)N(C(=O)OCCOC)c1ccc(C#CC3=CCCCC3)cc12 showed a z-score of -0.906.
COC(=O)[C@@]1(Cc2ccccc2)[C@H]2c3cc(C(=O)N4CCCC4)n(Cc4ccc(OC(F)(F)F)cc4)c3C[C@H]2CN1C(=O)c1ccccc1 gave a z-score of -0.975.
COc1ccc([Si](C)(C)[C@H]2[C@H](CCn3cc(CCO)nn3)O[C@@]3(C(=O)N(Cc4cccc(N5C(=O)c6cccc7cccc5c67)c4)c4ccccc43)[C@@H]2C)cc1 gave a z-score of -1.05.
Work on COC(=O)[C@@]1(Cc2ccc(F)cc2)[C@H]2c3cc(C(=O)N4CCCC4)n(Cc4ccccc4)c3C[C@H]2CN1C(=O)c1ccccc1 yielded a z-score of -0.858.
CCC[C@@H]1C[C@@]1(CCC)[C@@H](NC(=O)c1ccco1)c1ccc(Cl)cc1 gave a z-score of -1.03.
In the case of C[C@@]1([C@@H](NC(=O)c2cccs2)c2ccc(-c3ccccc3)cc2)C[C@H]1C1CCCCC1, the z-score is reported as -1.23.
Work on O=C1O[C@H](c2ccccc2)[C@H](c2ccccc2)N2[C@H]1[C@@H](C(=O)N1CCN(c3ncccn3)CC1)[C@]1(C(=O)Nc3ccc(C#CCCO)cc31)[C@H]2c1ccccc1OCCO yielded a z-score of 1.09.
In the case of C=C(COC)C(=O)CC[C@H](OC(=O)c1ccccc1-c1ccccc1C(=O)O)c1ccc(CO)o1, the z-score is reported as -0.643.
With COCC(=C=CC[C@@H](O)c1ccccc1OCCO)C[C@@H](O)c1ccccn1 the z-score was 0.0929.
In the case of COC(=O)C(CC#Cc1ccc2c(c1)[C@]1(C(=O)N2)[C@H](c2ccc(OCCO)cc2)N2[C@H](c3ccccc3)[C@H](c3ccccc3)OC(=O)[C@H]2[C@@H]1C(=O)O)C(=O)OC, the z-score is reported as 1.88.
Work on COCCCNC(=O)[C@]1(Cc2ccccc2CN=[N+]=[N-])N=C(c2ccc(OCCCO)cc2)O[C@@H]1c1ccccc1CN=[N+]=[N-] yielded a z-score of -0.386.
With C=C(C(=O)CC[C@H](OC(=O)c1cccnc1)c1ccc(OCCO)cc1)C(C)C the z-score was -0.328.
Molecule CC(C)CNC(=O)[C@@]1(C)c2ccccc2C(=O)N(Cc2ccccc2)[C@H]1c1ccc(CO)cc1 has a z-score of -0.151.
In the case of CC(C)(C)OC(=O)CC[C@]1(C(=O)O)COC(c2ccc(OCCCO)cc2)=N1, the z-score is reported as -0.0651.
COc1ccc([Si](C)(C)[C@@H]2[C@@H](CC(=O)N(CCO)Cc3ccccc3)O[C@]3(C(=O)N(Cc4ccc(N5CCOC5=O)cc4)c4ccccc43)[C@H]2C)cc1 showed a z-score of -0.65.
Molecule CCCCC=C[C@@H](NC(=O)CCc1ccccc1)c1ccccc1 has a z-score of -2.48.
With C=C(/C(=C/C[C@@H](OC(=O)c1ccncc1)c1ccccc1OCCO)c1cnc2ccccc2c1)C(C)C the z-score was -0.36.
Work on C=C(CCCC)/C(=C/C[C@@H](OC(=O)c1ccncc1)c1ccccc1OCCO)c1cc(C(=O)OC)ccc1OC yielded a z-score of 0.0198.
CC(C)N1C(=O)c2ccccc2[C@](C)(C(=O)O)[C@@H]1c1ccc(CO)cc1 gave a z-score of -0.786.
With COC(=O)[C@@]1(Cc2ccc(OC)cc2)[C@H]2c3cc(C(=O)N(C)C)n(Cc4cc(C)n(C)n4)c3C[C@H]2CN1C(=O)c1ccccc1 the z-score was -0.892.

Experiment: adipocyte viability effects, profiling panel, cell-based, 3T3-L1 adipocytes, calcein-AM fluorescence, 48 h, basal (AID 1163)
Settings: 3T3-L1 adipocytes viability, higher = more signal
CN(C)C(=O)[C@@]1(CCS(=O)(=O)c2ccccc2)N=C(c2ccc(OCCCO)cc2)O[C@H]1c1ccccc1CN=[N+]=[N-] gave a z-score of 0.828.
Cc1ccc(S[C@]2(C(=O)NCc3ccccc3)CC(=O)N(C3Cc4ccccc4C3)[C@@H]2c2ccc(CO)cc2I)cc1 showed a z-score of -0.196.
Work on C=C(C)[C@@H]1CC=C(C(O)C2C=CC3C(=O)N(C4CCCCC4)C(=O)C3N2Nc2ccc(OC)cc2)CC1 (some centres not stated) yielded a z-score of -1.46.
For CC(C)(C)N1CC=CC23O[C@@H]4C=CCCOC(=O)C4[C@H]2C(=O)N(CCCO)[C@@H]3C1=O (some centres not stated), the z-score was 1.75.
Work on CN(C)C(=O)[C@]1(Cc2ccccc2N=[N+]=[N-])N=C(c2ccc(OCCCO)cc2)O[C@@H]1c1ccccc1CN=[N+]=[N-] yielded a z-score of 1.01.
COC(=O)[C@@]1(Cc2ccc(OC)cc2)[C@H]2c3cc(C(=O)N4CCCC4)n(Cc4ccc(C)o4)c3C[C@H]2CN1C(=O)c1ccccc1 gave a z-score of -3.17.
[N-]=[N+]=NCc1ccccc1C[C@]1(C(=O)NCCN2CCOCC2)N=C(c2ccc(OCCCO)cc2)O[C@H]1c1ccccc1 showed a z-score of 0.117.
Molecule CCCCCCC#C[Si](O[C@H](c1ccccc1)c1cn(Cc2cccc(Cl)c2)nn1)(C(C)C)C(C)C has a z-score of -0.896.
In the case of COCCOC(=O)N1C(=O)[C@@]2(c3cc(C#CC4(O)CCCCCC4)ccc31)[C@H](C(=O)N1CCN(c3ncccn3)CC1)[C@H]1C(=O)O[C@H](c3ccccc3)[C@H](c3ccccc3)N1[C@@H]2c1ccc(O)cc1, the z-score is reported as 0.146.
COc1ccc(C(=O)Nc2ccc3c(c2)[C@]2(O[C@@H](CCO)[C@H]([Si](C)(C)c4ccc(OC)cc4)[C@H]2C)C(=O)N3Cc2ccccc2)cc1 showed a z-score of 1.39.
COc1ccc([Si](C)(C)[C@@H]2[C@@H](CCO)O[C@]3(C(=O)N(Cc4ccccc4)c4ccc(N5CCCCC5=O)cc43)[C@H]2C)cc1 showed a z-score of 2.07.
C#CCNS(=O)(=O)N(C)C gave a z-score of -0.738.
For COCCCNC(=O)[C@]1(CCS(=O)(=O)c2ccccc2)N=C(c2ccc(OCCCO)cc2)O[C@@H]1c1ccccc1, the z-score was 0.151.
CC(=O)NCCCC[C@@H]1NC(=O)[C@@H]2C[C@H](C(=O)NCCCC[N+](C)(C)C)[C@H](c3cccc(OCCO)c3)N2C1=O showed a z-score of -1.28.
Work on CCCC[C@@H](O)C1=C(COc2ccccc2)Cn2c(=O)n(-c3ccccc3)c(=O)n2[C@H]1CO yielded a z-score of 0.409.
For C=CCOC(=O)[C@H]1[C@@H]2C(=O)O[C@@H](c3ccccc3)[C@@H](c3ccccc3)N2[C@@H](c2ccc(OCCOC(=O)[C@H]3C[C@H]4C(=O)N[C@@H](CCCCN(C)C)C(=O)N4[C@H]3c3ccc(O)cc3)cc2)[C@]12C(=O)Nc1ccccc12, the z-score was 1.04.
For C=CCNC(=O)[C@H]1[C@@H]2C(=O)O[C@@H](c3ccccc3)[C@@H](c3ccccc3)N2[C@@H](c2ccc(OCCO)cc2)[C@]12C(=O)N(C(=O)OCCOC)c1ccc(C#CC3=CCCCC3)cc12, the z-score was 0.968.
In the case of COC(=O)[C@@]1(Cc2ccccc2)[C@H]2c3cc(C(=O)N4CCCC4)n(Cc4ccc(OC(F)(F)F)cc4)c3C[C@H]2CN1C(=O)c1ccccc1, the z-score is reported as -0.8.
For COc1ccc([Si](C)(C)[C@H]2[C@H](CCn3cc(CCO)nn3)O[C@@]3(C(=O)N(Cc4cccc(N5C(=O)c6cccc7cccc5c67)c4)c4ccccc43)[C@@H]2C)cc1, the z-score was -0.354.
COC(=O)[C@@]1(Cc2ccc(F)cc2)[C@H]2c3cc(C(=O)N4CCCC4)n(Cc4ccccc4)c3C[C@H]2CN1C(=O)c1ccccc1 showed a z-score of -0.273.
Work on CCC[C@@H]1C[C@@]1(CCC)[C@@H](NC(=O)c1ccco1)c1ccc(Cl)cc1 yielded a z-score of -0.741.
With C[C@@]1([C@@H](NC(=O)c2cccs2)c2ccc(-c3ccccc3)cc2)C[C@H]1C1CCCCC1 the z-score was 0.437.
O=C1O[C@H](c2ccccc2)[C@H](c2ccccc2)N2[C@H]1[C@@H](C(=O)N1CCN(c3ncccn3)CC1)[C@]1(C(=O)Nc3ccc(C#CCCO)cc31)[C@H]2c1ccccc1OCCO gave a z-score of 0.569.
C=C(COC)C(=O)CC[C@H](OC(=O)c1ccccc1-c1ccccc1C(=O)O)c1ccc(CO)o1 gave a z-score of -0.398.
Molecule COCC(=C=CC[C@@H](O)c1ccccc1OCCO)C[C@@H](O)c1ccccn1 has a z-score of 0.158.
In the case of COC(=O)C(CC#Cc1ccc2c(c1)[C@]1(C(=O)N2)[C@H](c2ccc(OCCO)cc2)N2[C@H](c3ccccc3)[C@H](c3ccccc3)OC(=O)[C@H]2[C@@H]1C(=O)O)C(=O)OC, the z-score is reported as -0.0521.
In the case of COCCCNC(=O)[C@]1(Cc2ccccc2CN=[N+]=[N-])N=C(c2ccc(OCCCO)cc2)O[C@@H]1c1ccccc1CN=[N+]=[N-], the z-score is reported as 0.0035.
For C=C(C(=O)CC[C@H](OC(=O)c1cccnc1)c1ccc(OCCO)cc1)C(C)C, the z-score was 0.165.
Molecule CC(C)CNC(=O)[C@@]1(C)c2ccccc2C(=O)N(Cc2ccccc2)[C@H]1c1ccc(CO)cc1 has a z-score of -0.751.
In the case of CC(C)(C)OC(=O)CC[C@]1(C(=O)O)COC(c2ccc(OCCCO)cc2)=N1, the z-score is reported as -2.83.
Molecule COc1ccc([Si](C)(C)[C@@H]2[C@@H](CC(=O)N(CCO)Cc3ccccc3)O[C@]3(C(=O)N(Cc4ccc(N5CCOC5=O)cc4)c4ccccc43)[C@H]2C)cc1 has a z-score of 0.603.
In the case of CCCCC=C[C@@H](NC(=O)CCc1ccccc1)c1ccccc1, the z-score is reported as -0.346.
In the case of C=C(/C(=C/C[C@@H](OC(=O)c1ccncc1)c1ccccc1OCCO)c1cnc2ccccc2c1)C(C)C, the z-score is reported as -0.368.
For C=C(CCCC)/C(=C/C[C@@H](OC(=O)c1ccncc1)c1ccccc1OCCO)c1cc(C(=O)OC)ccc1OC, the z-score was 0.725.
With CC(C)N1C(=O)c2ccccc2[C@](C)(C(=O)O)[C@@H]1c1ccc(CO)cc1 the z-score was 0.0073.
Work on COC(=O)[C@@]1(Cc2ccc(OC)cc2)[C@H]2c3cc(C(=O)N(C)C)n(Cc4cc(C)n(C)n4)c3C[C@H]2CN1C(=O)c1ccccc1 yielded a z-score of 0.336.
